Experimental data taken from PubChem BioAssay AID1159580 (chemical genetic matrix, 2015).
About 2,000 (36%) of roughly 5,500 compounds were called active. Roughly 18% stayed inconclusive and do not appear here. The list shows a part of the results. A number with no mark means an inactive call. No stated cut-off is given here; in the data, active means normalized growth mostly below about 0.91 (no sharp cut-off); inconclusive means no clear call, values can overlap the other calls; inactive means mostly above about 0.92.

Assay: chemical genetic growth profiling, strain panel (AID 1159580);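 further: tested at 20 µM; growth read once vehicle control cultures reached saturation at 30 °C; 1 = growth at the plate median or of vehicle wells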
Conditions: S. cerevisiae deletion strains, growth OD
[1] = locus YHR030C, strain SLT2, stronger effect = lower value
[2] = locus YJL187C, strain SWE1, stronger effect = lower value
[3] = locus YHR079C, strain IRE1, stronger effect = lower value
[4] = locus YJL095W, strain BCK1, stronger effect = lower value
[5] = locus YJR066W, strain TOR1, stronger effect = lower value
[6] = locus YLR113W, strain HOG1, stronger effect = lower value
[7] = locus YNL183C, strain NPR1, stronger effect = lower value
[8] = locus YOR231W, strain MKK1, stronger effect = lower value
[9] = locus YPL256C, strain CLN2, stronger effect = lower value

Compound: COC(=O)C1Cc2c([nH]c3ccccc23)C2(CCN(C)CC2)N1 (stereo unspecified)
- normalized growth (locus YAL013W, strain DEP1, stronger effect = lower value): 1.01
- normalized growth (locus YBR229C, strain ROT2, stronger effect = lower value): 0.989
- normalized growth (locus YDL101C, strain DUN1, stronger effect = lower value): 0.995
- normalized growth (locus YDL134C, strain PPH21, stronger effect = lower value): 0.981
- normalized growth (locus YDR150W, strain NUM1, stronger effect = lower value): 0.986
- normalized growth (locus YEL061C, strain CIN8, stronger effect = lower value): 0.993
- normalized growth (locus YGR078C, strain PAC10, stronger effect = lower value): 0.993
- normalized growth [1]: 0.985
- normalized growth (locus YHR087W, strain rtc3, stronger effect = lower value): 0.998
- normalized growth [2]: 0.996
- normalized growth (locus YJR043C, strain POL32, stronger effect = lower value): 1
- normalized growth (locus YJR075W, strain HOC1, stronger effect = lower value): 0.998
- normalized growth (locus YLR039C, strain RIC1, stronger effect = lower value): 0.975
- normalized growth (locus YLR058C, strain SHM2 (second series), stronger effect = lower value): 1.01
- normalized growth (locus YLR085C, strain ARP6, stronger effect = lower value): 1.01
- normalized growth (locus YLR262C, strain YPT6, stronger effect = lower value): 0.981
- normalized growth (locus YML094W, strain GIM5, stronger effect = lower value): 0.961
- normalized growth (locus YMR219W, strain ESC1, stronger effect = lower value): 0.995
- normalized growth (locus YMR263W, strain SAP30, stronger effect = lower value): 1.02
- normalized growth (locus YNL128W, strain TEP1, stronger effect = lower value): 0.973
- normalized growth (locus YNL153C, strain GIM3, stronger effect = lower value): 0.999
- normalized growth (locus YNL298W, strain CLA4 (second series), stronger effect = lower value): 1.02
- normalized growth (locus YNL322C, strain KRE1, stronger effect = lower value): 0.987
- normalized growth (locus YNR030W, strain Alg12, stronger effect = lower value): 1.01
- normalized growth (locus YOL006C, strain TOP1, stronger effect = lower value): 1
- normalized growth (locus YPL055C, strain LGE1, stronger effect = lower value): 1.01
- normalized growth (locus YPL241C, strain CIN2, stronger effect = lower value): 0.977
- normalized growth (locus YPR135W, strain CTF4, stronger effect = lower value): 0.944

Compound: CCCNCCCCCC[N+](C)(C)C
- normalized growth [1]: 1.02
- normalized growth [3]: 0.975
- normalized growth [4]: 0.979
- normalized growth [5]: 0.927
- normalized growth [6]: 1.02
- normalized growth [7]: 0.932
- normalized growth [8]: 0.984
- normalized growth [9]: 0.989

Compound: Cc1cc(-n2c(=O)[nH]c(=O)n(C)c2=O)ccc1Oc1ccc(SC(F)(F)F)cc1
- normalized growth (locus YAL021C, strain ccr4, stronger effect = lower value): 0.925
- normalized growth (locus YAL026C, strain drs2, stronger effect = lower value): 0.602 (active)
- normalized growth (locus YAL030W, strain snc1, stronger effect = lower value): 0.565 (active)
- normalized growth (locus YBL061C, strain skt5, stronger effect = lower value): 0.688 (active)
- normalized growth (locus YBR009C, strain hhf1, stronger effect = lower value): 0.552 (active)
- normalized growth (locus YBR023C, strain chs3, stronger effect = lower value): 0.742 (active)
- normalized growth (locus YBR171W, strain sec66, stronger effect = lower value): 0.802 (active)
- normalized growth (locus YBR231C, strain swc5, stronger effect = lower value): 0.868 (active)
- normalized growth (locus YBR279W, strain paf1, stronger effect = lower value): 0.935
- normalized growth (locus YCL011C, strain gbp2, stronger effect = lower value): 0.548 (active)
- normalized growth (locus YCL016C, strain dcc1, stronger effect = lower value): 0.905 (active)
- normalized growth (locus YCL061C, strain MRC1, stronger effect = lower value): 0.792 (active)
- normalized growth (locus YCL069W, strain vba3, stronger effect = lower value): 0.978
- normalized growth (locus YCR088W, strain abp1, stronger effect = lower value): 0.793 (active)
- normalized growth (locus YDL005C, strain med2, stronger effect = lower value): 0.583 (active)
- normalized growth (locus YDL040C, strain nat1, stronger effect = lower value): 0.863 (active)
- normalized growth (locus YDR001C, strain nth1, stronger effect = lower value): 0.845 (active)
- normalized growth (locus YDR069C, strain doa4, stronger effect = lower value): 0.941
- normalized growth (locus YDR137W, strain rgp1, stronger effect = lower value): 0.405 (active)
- normalized growth (locus YDR159W, strain sac3, stronger effect = lower value): 0.532 (active)
- normalized growth (locus YDR195W, strain ref2): 0.418 (active)
- normalized growth (locus YDR297W, strain sur2, stronger effect = lower value): 0.695 (active)
- normalized growth (locus YDR334W, strain swr1, stronger effect = lower value): 0.855 (active)
- normalized growth (locus YDR335W, strain msn5, stronger effect = lower value): 0.661 (active)
- normalized growth (locus YDR392W, strain spt3, stronger effect = lower value): 0.141 (active)
- normalized growth (locus YEL003W, strain gim4, stronger effect = lower value): 0.704 (active)
- normalized growth (locus YEL037C, strain rad23, stronger effect = lower value): 0.933
- normalized growth (locus YEL061C, strain CIN8 (second series), stronger effect = lower value): 0.647 (active)
- normalized growth (locus YER015W, strain faa2, stronger effect = lower value): 0.994
- normalized growth (locus YER016W, strain bim1, stronger effect = lower value): 0.935
- normalized growth (locus YER111C, strain swi4, stronger effect = lower value): 0.75 (active)
- normalized growth (locus YER155C, strain BEM2 (second series), stronger effect = lower value): 0.968
- normalized growth (locus YFR010W, strain ubp6, stronger effect = lower value): 0.76 (active)
- normalized growth (locus YGL167C, strain pmr1, stronger effect = lower value): 1.02
- normalized growth (locus YGL173C, strain kem1, stronger effect = lower value): 0.895 (active)
- normalized growth (locus YGL227W, strain vid30, stronger effect = lower value): 0.867 (active)
- normalized growth (locus YGL240W, strain doc1, stronger effect = lower value): 0.629 (active)
- normalized growth (locus YGL253W, strain hxk2, stronger effect = lower value): 0.701 (active)
- normalized growth (locus YHR013C, strain ard1, stronger effect = lower value): 0.998
- normalized growth (locus YHR027C, strain rpn1, stronger effect = lower value): 0.969
- normalized growth [1]: 0.811 (active)
- normalized growth [3]: 0.786 (active)
- normalized growth (locus YHR142W, strain chs7, stronger effect = lower value): 0.318 (active)
- normalized growth (locus YJL092W, strain hpr5, stronger effect = lower value): 0.844 (active)
- normalized growth (locus YJL095W, strain BCK1 (second series), stronger effect = lower value): 0.754 (active)
- normalized growth [4]: 0.724 (active)
- normalized growth (locus YJL115W, strain asf1, stronger effect = lower value): 0.926
- normalized growth (locus YJL129C, strain trk1, stronger effect = lower value): 0.882
- normalized growth (locus YJL154C, strain vps35, stronger effect = lower value): 0.644 (active)
- normalized growth (locus YJL164C, strain tpk1, stronger effect = lower value): 0.346 (active)
- normalized growth (locus YJL166W, strain qcr8, stronger effect = lower value): 0.383 (active)
- normalized growth [2]: 0.546 (active)
- normalized growth [5]: 0.75 (active)
- normalized growth (locus YKL160W, strain elf1, stronger effect = lower value): 0.69 (active)
- normalized growth (locus YKR026C, strain gcn3, stronger effect = lower value): 0.707 (active)
- normalized growth (locus YKR091W, strain srl3, stronger effect = lower value): 0.908 (active)
- normalized growth (locus YLL001W, strain dnm1, stronger effect = lower value): 0.844 (active)
- normalized growth (locus YLL026W, stronger effect = lower value): 0.169 (active)
- normalized growth (locus YLL041C, strain sdh2, stronger effect = lower value): 0.775 (active)
- normalized growth (locus YLR027C, strain aat2, stronger effect = lower value): 0.589 (active)
- normalized growth [6]: 0.764 (active)
- normalized growth (locus YLR221C, strain rsa3, stronger effect = lower value): 0.436 (active)
- normalized growth (locus YLR258W, strain gsy2, stronger effect = lower value): 0.705 (active)
- normalized growth (locus YLR262C, strain YPT6 (second series), stronger effect = lower value): 0.367 (active)
- normalized growth (locus YLR320W, strain mms22, stronger effect = lower value): 0.823 (active)
- normalized growth (locus YLR342W, strain FKS1, stronger effect = lower value): 0.864 (active)
- normalized growth (locus YLR357W, strain rsc2, stronger effect = lower value): 0.581 (active)
- normalized growth (locus YLR370C, strain arc18, stronger effect = lower value): 0.886 (active)
- normalized growth (locus YLR384C, strain iki3, stronger effect = lower value): 1.03
- normalized growth (locus YML120C, strain ndi1, stronger effect = lower value): 0.844 (active)
- normalized growth (locus YMR058W, strain fet3, stronger effect = lower value): 0.705 (active)
- normalized growth (locus YMR125W, strain sto1, stronger effect = lower value): 0.709 (active)
- normalized growth (locus YMR129W, stronger effect = lower value): 1.02
- normalized growth (locus YMR205C, strain PFK2, stronger effect = lower value): 0.705 (active)
- normalized growth (locus YMR231W, strain pep5, stronger effect = lower value): 0.703 (active)
- normalized growth (locus YNL071W, strain lat1, stronger effect = lower value): 0.422 (active)
- normalized growth [7]: 0.81 (active)
- normalized growth (locus YNL209W, strain ssb2, stronger effect = lower value): 0.915 (active)
- normalized growth (locus YNL248C, strain rpa49, stronger effect = lower value): 0.635 (active)
- normalized growth (locus YNL322C, strain KRE1 (second series), stronger effect = lower value): 1.03
- normalized growth (locus YNR049C, strain mso1, stronger effect = lower value): 0.98
- normalized growth (locus YOR001W, strain rrp6, stronger effect = lower value): 0.888 (active)
- normalized growth (locus YOR070C, strain gyp1, stronger effect = lower value): 0.754 (active)
- normalized growth (locus YOR080W, strain dia2, stronger effect = lower value): 1.02
- normalized growth (locus YOR083W, strain WHI5, stronger effect = lower value): 0.758 (active)
- normalized growth (locus YOR106W, strain vam3, stronger effect = lower value): 0.424 (active)
- normalized growth [8]: 0.804 (active)
- normalized growth (locus YOR265W, strain rbl2, stronger effect = lower value): 0.893 (active)
- normalized growth (locus YOR270C, strain vph1, stronger effect = lower value): 0.344 (active)
- normalized growth (locus YOR290C, strain snf2, stronger effect = lower value): 0.763 (active)
- normalized growth (locus YPL051W, strain arl3, stronger effect = lower value): 0.636 (active)
- normalized growth (locus YPL078C, strain atp4, stronger effect = lower value): 0.547 (active)
- normalized growth (locus YPL106C, strain sse1, stronger effect = lower value): 0.469 (active)
- normalized growth (locus YPL240C, strain hsp82, stronger effect = lower value): 0.954
- normalized growth [9]: 0.764 (active)
